Results on eight molecules are retold here after PubChem BioAssay (Tox21).

Inconclusive results are not listed. The source made the active and inactive calls. Unless noted, calls come from the whole dose curve; as a rule, active = well fitted curve in the direction sought with a large enough effect in the repeat runs; inconclusive = weak or mixed curves; inactive = no such curve, though single readings can be large; an effect the other way counts as inactive or inconclusive.

The nature of assay [1]: qHTS assay to identify small molecule agonists of the peroxisome proliferator-activated receptor delta (PPARd) signaling pathway - cell viability counter screen (AID 743211). Note: nearly all actives have a fitted effect of over 55% in size. Put shortly:
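Viability of GeneBLAzer PPARd UAS-bla HEK293H cells was assessed after 17 h compound incubation at 37C, using CellTiter-Glo reagent added after the reporter read and luminescence recorded 30 min later.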
Background: Quantitative high-throughput screening tests each substance at several concentrations.

A short description of assay [2]: qHTS assay to identify small molecule antagonists of the peroxisome proliferator-activated receptor delta (PPARd) signaling pathway - cell viability counter screen (AID 743213). Note: nearly all actives have a fitted effect of over 50% in size. The method, boiled down: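 Agonist-stimulated (L165041, 300 nM final) HEK293H PPARd UAS-bla cells are exposed to compounds for 17 h at 37 C, and ATP-based luminescence (CellTiter-Glo) from the same wells reports cytotoxicity.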

Assay [3] is described as follows: qHTS assay to identify small molecule antagonists of the farnesoid-X-receptor (FXR) signaling pathway - cell viability counter screen (AID 743221; active = well fitted cell-killing curve with a large enough effect in the repeat runs, not every such curve was filed as active; note: nearly all actives have a fitted effect of over 50% in size). Put shortly: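 Quantitative HTS of the Tox21 10K library run in parallel with the beta-lactamase reporter read. HEK 293T cells carrying a UAS-driven bla reporter got compound and 50 uM CDCA (final) for 16 h; ATP-based luminescence followed.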

Assay [4] can be described thus: qHTS assay to identify small molecule agonists of the vitamin D receptor (VDR) signaling pathway - cell viability counter screen (AID 743224). Note: series mostly up to about 63 µM; nearly all actives have a fitted effect of over 50% in size. The method, boiled down:
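Compounds were pin-transferred onto VDR-bla cells plated 4 h earlier; following 16 h incubation at 37C, cell viability was quantified by CellTiter-Glo luminescence after 30 min at room temperature.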

Assay [5] can be described thus: qHTS assay to identify small molecule antagonists of the vitamin D receptor (VDR) signaling pathway - cell viability counter screen (AID 743225). Note: nearly all actives have a fitted effect of over 50% in size. The method, boiled down: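 Cells (VDR-UAS-bla HEK 293T) are plated, rested 4 h at 37C, dosed with compound and 3 nM final 1-alpha,25-dihydroxy vitamin D3, and incubated 16 h. Viability is taken from CellTiter-Glo luminescence in the reporter wells.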

Assay [6] can be described thus: qHTS assay to identify small molecule agonists of the NFkB signaling pathway (AID 1159509; active = well fitted curve in the direction sought with a large enough effect in the signal ratio in the repeat runs, not every such curve was filed as active; the % refers to the signal ratio; note: series mostly up to about 61 µM). The method, boiled down: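 Agonist activity was read as beta-lactamase-driven FRET change (460 and 530 nm emission, 405 nm excitation) following 1.5 hr substrate loading at room temperature. Beforehand, ME-180 NFkB-bla reporter cells were treated with compounds for 5 hr at 37 C.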

Assay [7] can be described thus: qHTS assay to identify small molecule agonists of the NFkB signaling pathway - cell viability counter screen (AID 1159515; calls by dose curve; note: series mostly up to about 61 µM; nearly all actives have a fitted effect of over 55% in size). Put shortly: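 Parallel cytotoxicity counter screen in ME-180 cells carrying an NFkB-response-element beta-lactamase reporter, 2,000 cells/well. Compound exposure lasted 5 hr at 37 C, 5% CO2. Cell viability was quantified by CellTiter-Glo luminescence.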

A short description of assay [8]: qHTS assay to identify small molecule agonists of the endoplasmic reticulum stress response signaling pathway (AID 1159516; active = well fitted activation curve with a large enough effect in the signal ratio in the repeat runs, not every such curve was filed as active; the % refers to the signal ratio). The method, boiled down:
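Using a HeLa line with an ESRE-driven beta-lactamase gene, agonist activity was measured by FRET substrate fluorescence (460 and 530 nm emission) after cells were treated with compounds for 5 hr at 37 C and 5% CO2.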

Assay [9] can be described thus: qHTS assay to identify small molecule agonists of the endoplasmic reticulum stress response signaling pathway - cell viability counter screen (AID 1159517; calls by dose curve). Put shortly: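 In parallel with the ESRE reporter read, cytotoxicity was scored by CellTiter-Glo luminescence (30 min, room temperature) on HeLa ESRE-bla cells dosed for 5 hr.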
Assay [10] concerns the target Nuclear receptor ROR-gamma (Homo sapiens) (UniProt P51449). Nature of the assay: qHTS assay to identify small molecule antagonists of the retinoid-related orphan receptor gamma (ROR-gamma) signaling pathway (AID 1159521; note: nearly all actives have a fitted effect of over 50% in size; note: potency is the fitted concentration of half-maximal effect). Put shortly:
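RORγ antagonism is scored from reduced reporter luminescence in Tet-on CHO cells. Induction used 1 uM final doxycycline hyclate for 16 h at 37 C, following a 2 h compound exposure.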

Assay [11] is described as follows: qHTS assay to identify small molecule agonists of the AP-1 signaling pathway (AID 1159526; calls by dose curve).
The target in assay [12] is Peroxisome proliferator-activated receptor delta (Homo sapiens) (UniProt Q03181). Nature of the assay: qHTS assay to identify small molecule agonists of the peroxisome proliferator-activated receptor delta (PPARd) signaling pathway (AID 743212; calls by dose curve). The method, boiled down:
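Tox21 library screened in GeneBLAzer PPARd UAS-bla HEK293H cells. After compound treatment at 37 C, a FRET-based beta-lactamase substrate was applied for 2 h and fluorescence recorded.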

Assay [13] has the same target. Put plainly: qHTS assay to identify small molecule antagonists of the peroxisome proliferator-activated receptor delta (PPARd) signaling pathway (AID 743215; active = well fitted inhibition curve with a large enough effect in the signal ratio in the repeat runs, not every such curve was filed as active; the % refers to the signal ratio; note: series mostly up to about 62 µM). The method, boiled down:
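Plated HEK293H PPARd-bla cells rested 5 h at 37 C and 5% CO2. Compound, then agonist L165041 at 300 nM final, was added; 17 h at 37 C followed. Substrate loading, 2 h room temperature, fluorescence measured.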

Assay [14] addresses Bile acid receptor (Homo sapiens) (UniProt Q96RI1). Nature of the assay: qHTS assay to identify small molecule agonists of the farnesoid-X-receptor (FXR) signaling pathway (AID 743220; active = well fitted activation curve with a large enough effect in the signal ratio in the repeat runs, not every such curve was filed as active; the % refers to the signal ratio). Put shortly: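 FXR-UAS-bla HEK 293T cells carrying a UAS-driven beta-lactamase reporter were plated for 5 h at 37C/5% CO2, then exposed to DMSO-dissolved Tox21 10K compounds for 16 h at 37C. A LiveBLAzer B/G FRET substrate was loaded for 2 h at room temperature before fluorescence reading.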

The nature of assay [15]: qHTS assay to identify small molecule antagonists of the retinoid-related orphan receptor gamma (ROR-gamma) signaling pathway - cell viability counter screen (AID 1159520). Note: nearly all actives have a fitted effect of over 50% in size. Put shortly: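 Tet-on ROR gamma CHO cells were given compounds for 2 hr, then doxycycline hyclate at 1 uM final, and incubated 16 hr at 37 C. Viability was measured as ATP content by CellTiter-Glo luminescence.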

Assay [16] is described as follows: qHTS assay to identify small molecule agonists of the AP-1 signaling pathway - cell viability counter screen (AID 1159525; calls by dose curve; note: nearly all actives have a fitted effect of over 55% in size). Put shortly:
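Same-well cytotoxicity counter screen of the Tox21 10K library in ME-180 cells. The readout is ATP-dependent luminescence after 5 h compound treatment. Data are normalised to DMSO and tetra n-octyl ammonium bromide controls.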

The nature of assay [17]: qHTS assay to identify small molecule agonists of the farnesoid-X-receptor (FXR) signaling pathway - cell viability counter screen (AID 743218). Note: nearly all actives have a fitted effect of over 45% in size. Put shortly: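 Viability of FXR-bla HEK 293T cells is measured by ATP-based CellTiter-Glo luminescence following 16 h compound treatment at 37 C and a prior 2 h room-temperature beta-lactamase substrate step.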
The target of assay [18] is Vitamin D3 receptor (Homo sapiens) (UniProt P11473). Nature of the assay: qHTS assay to identify small molecule agonists of the vitamin D receptor (VDR) signaling pathway (AID 743222; calls by dose curve). Put shortly:
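Fluorescence from cleaved LiveBLAzer B/G FRET substrate served as readout. VDR-bla cells had been treated 16 h at 37C with test compounds in DMSO, following a 4 h settling period, and substrate was loaded for 2 h at RT.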

The target is the same in assay [19]. Nature of the assay: qHTS assay to identify small molecule antagonists of the vitamin D receptor (VDR) signaling pathway (AID 743223; active = well fitted inhibition curve with a large enough effect in the signal ratio in the repeat runs, not every such curve was filed as active; the % refers to the signal ratio). Put shortly: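 Fluorescence from LiveBLAzer B/G FRET substrate, read after 2 h at room temperature, reflects beta-lactamase reporter activity in VDR-bla cells treated 16 h at 37C with compounds and agonist 1alpha,25-dihydroxyvitamin D3 (3 nM final).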

The target in assay [20] is Bile acid receptor (Homo sapiens) (UniProt Q96RI1). Put plainly: qHTS assay to identify small molecule antagonists of the farnesoid-X-receptor (FXR) signaling pathway (AID 743217; active = well fitted inhibition curve with a large enough effect in the signal ratio in the repeat runs, not every such curve was filed as active; the % refers to the signal ratio). Put shortly: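 Screen of the Tox21 10K library in quantitative HTS format using FXR-UAS-bla HEK 293T reporter cells. Agonist chenodeoxycholic acid, 50 uM final, added with compounds; 16 h incubation at 37 °C; beta-lactamase FRET fluorescence measured.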
Bile acid receptor (Homo sapiens), sequence (Q96RI1 whole entry, looked up): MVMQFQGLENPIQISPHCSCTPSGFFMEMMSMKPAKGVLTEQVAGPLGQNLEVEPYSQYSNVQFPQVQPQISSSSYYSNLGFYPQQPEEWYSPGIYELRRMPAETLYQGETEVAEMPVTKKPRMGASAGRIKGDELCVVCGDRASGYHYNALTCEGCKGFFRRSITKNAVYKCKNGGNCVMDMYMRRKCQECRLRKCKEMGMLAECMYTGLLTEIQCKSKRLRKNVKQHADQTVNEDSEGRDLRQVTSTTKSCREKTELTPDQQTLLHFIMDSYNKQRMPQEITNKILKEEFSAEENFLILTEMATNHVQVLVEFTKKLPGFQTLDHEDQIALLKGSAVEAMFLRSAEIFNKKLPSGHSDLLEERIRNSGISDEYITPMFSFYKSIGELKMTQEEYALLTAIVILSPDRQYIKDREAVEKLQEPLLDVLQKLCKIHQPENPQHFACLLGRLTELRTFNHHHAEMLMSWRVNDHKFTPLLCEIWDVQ

Vitamin D3 receptor (Homo sapiens), sequence (P11473 whole entry, looked up): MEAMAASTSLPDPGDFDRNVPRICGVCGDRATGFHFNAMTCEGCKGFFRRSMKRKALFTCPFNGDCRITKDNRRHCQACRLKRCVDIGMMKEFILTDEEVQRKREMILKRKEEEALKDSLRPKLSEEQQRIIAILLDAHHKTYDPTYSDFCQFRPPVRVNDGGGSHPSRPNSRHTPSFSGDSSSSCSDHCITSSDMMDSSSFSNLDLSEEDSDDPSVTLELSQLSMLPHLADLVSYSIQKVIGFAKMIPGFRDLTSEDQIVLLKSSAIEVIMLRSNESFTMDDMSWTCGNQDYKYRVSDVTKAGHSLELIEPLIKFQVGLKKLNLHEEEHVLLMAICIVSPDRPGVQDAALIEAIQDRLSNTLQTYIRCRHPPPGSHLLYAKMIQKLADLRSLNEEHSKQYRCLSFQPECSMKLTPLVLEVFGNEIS
Peroxisome proliferator-activated receptor delta (Homo sapiens), sequence (Q03181 whole entry, looked up): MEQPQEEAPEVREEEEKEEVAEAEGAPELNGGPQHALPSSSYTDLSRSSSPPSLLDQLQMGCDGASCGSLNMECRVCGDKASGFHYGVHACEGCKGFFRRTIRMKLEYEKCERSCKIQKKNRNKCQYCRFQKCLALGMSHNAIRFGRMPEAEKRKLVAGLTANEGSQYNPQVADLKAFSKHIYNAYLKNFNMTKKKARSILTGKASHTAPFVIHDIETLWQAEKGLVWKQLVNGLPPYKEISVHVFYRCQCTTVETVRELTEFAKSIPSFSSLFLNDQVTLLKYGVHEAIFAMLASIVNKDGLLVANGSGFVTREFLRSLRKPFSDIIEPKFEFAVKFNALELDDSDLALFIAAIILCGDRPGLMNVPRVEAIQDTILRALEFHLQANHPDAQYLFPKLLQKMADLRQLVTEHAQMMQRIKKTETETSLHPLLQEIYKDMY

Take `C#CC(O)C(CC)CCCC` (centres undefined): the Potency result in assay [1], in [2], in [3], in assay [10] and in assay [11] was “inactive” in each case. Further, the molecule was classed as inactive in assay [4], in assay [5], in [6], in [7], in [8] and in assay [9].
Regarding `CCN1CCCC(OC(=O)C(c2ccccc2)c2ccccc2)C1` (centres undefined), the Potency entry in assay [1], in assay [2], in assay [3], in assay [15], in assay [10] and in assay [11] was “inactive” throughout. In addition, the molecule was classed as inactive in assay [12], in [13], in assay [14], in assay [4], in [5] and in [6]. The result in assay [7], in [8] and in assay [16] was inactive.
As for `CC/C=C\CCCCO`, the Potency result in [2], in assay [15], in [10] and in assay [11] was “inactive” in each case. Besides, the result in assay [17], in assay [18], in [19], in assay [4], in [5] and in assay [6] was inactive. The result in assay [7], in [8] and in assay [16] was inactive.
Turning to `CCC(=O)c1cccc(Cl)c1`, the Potency entry in assay [1], in assay [2], in [15], in [10] and in assay [11] was “inactive” throughout. The result in [12], in assay [13], in [19], in assay [4], in assay [5] and in assay [6] was inactive. The molecule was classed as inactive in assay [7], in assay [8] and in assay [16].
On to `CC/C=C\C#N`, for which the Potency entry in assay [1], in assay [2], in assay [3], in [15], in [10] and in [11] was “inactive” throughout. In addition, the molecule was classed as inactive in assay [12], in assay [4], in [5], in assay [6], in assay [7] and in assay [8].
Take `C=CCOCC(O)CS(=O)(=O)O` (centres undefined): the Potency entry in assay [1], in [2], in assay [3], in assay [15], in assay [10] and in assay [11] was “inactive” each time. Moreover, the call in assay [12], in assay [13], in [17], in assay [18], in assay [4] and in assay [5] was inactive. Moreover, the molecule was called inactive in assay [6], in assay [7], in [8] and in [16].
In the case of `CCCCCOC(=O)Nc1nc(=O)n([C@@H]2O[C@H](C)[C@@H](O)[C@H]2O)cc1F`, the Potency result in [2], in assay [3], in assay [15] and in [11] was “inactive” throughout. Besides, the call in assay [17], in assay [18], in assay [19], in assay [4], in assay [5] and in assay [6] was inactive. Further, the molecule was called inactive in assay [7], in assay [8] and in assay [16]. Besides, in assay [10], the Potency is 11.9 µM (active).
`CC(C)COC(=O)C(C)C`: the Potency entry in assay [1], in [2], in [3], in assay [15], in assay [10] and in [11] was “inactive” throughout. Also, the molecule was called inactive in assay [12], in assay [13], in assay [20], in assay [17], in assay [14] and in [18]. Moreover, the outcome in assay [19], in assay [4], in assay [5], in [6], in assay [7] and in assay [8] was inactive. In addition, the molecule was classed as inactive in assay [16].
